Molecules are shown by their SMILES. About 83,000 compounds went through this panel and 20% of them were active in at least one assay; those are over-represented in the sample as a whole.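 Compound tested at a single concentration for 48 hours in 96-well plates; a percent growth value below 10 was scored as active.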 A number with no mark means an inactive call. Calls of active or inactive are those of the source.

The test relates to NCI-H522 lung. As to the kind of experiment: NCI-60 one-dose screen, 48 h (100 = growth as untreated, 0 = no growth, -100 = all killed). Conditions: 10 µM unless noted. How it is done: Growth inhibition of the NCI-H522 human Non-Small Cell Lung tumor cell line is measured as a screen for anti-cancer activity. Cells are grown in 96 well plates and exposed to the test compound for 48 hours. Compounds are tested at a single concentration, which is 10^-5 M for most compounds. The reported endpoint is percent growth (GI% or GIPRCNT), where numbers from 0 - 100% represent growth inhibition, and numbers from -100% - 0 represent cell death. For example, a value of 40 represents 60% growth inhibition. A value of 0 means no net growth occurred over the course of the experiment. A value of -40 indicates 40% of cells at the beginning of the experiment died by the end of the experiment. A value of -100 means all cells are dead at the end of the experiment.
NCI-60 Human Tumor Cell Lines Screen was performed using the standard one-dose NCI protocol, which is described in more detail at https://dtp.cancer.gov/discovery_development/nci-60/default.htm.
Compounds with GIPRCNT values below 10 were considered active. Activity score was based on GIPRCNT using the following formula: […]
Score is 0 for GIPRCNT values of 100 or above, 50 for GIPRCNT values of 0, and 100 for GIPRCNT values of -100.
As for `Cc1ccc(N)cc1[As]=[As]c1cc(N)ccc1C` (stereo not given), the growth was -88.2% (active).

On to `N#[N+]c1nc2nc(N)[nH]c(=O)c2[nH]1`, for which the growth is 94.8%.

On to `CC(=O)O[C@H]1CCC2(C)C(=CCC3C2CCC2(C)/C(=N/OC(=O)c4ccc(N(CCCl)CCCl)cc4)CCC32)C1` (stereo not given in full), for which the growth was 27.6%.

In the case of `NC(Cc1ccc2c(c1)OCO2)c1ccc2c(c1)OCO2` (stereo not given), the growth was 97.2%.

In the case of `COc1ccc(C2=NN(c3ccccc3)C(c3sc(N(CCCl)CCCl)nc3Cl)C2)cc1` (stereo not given), the growth is 71%.

For the compound `N#CC1c2ccccc2C=CN1C(=O)c1ccc(N(CCCl)CCCl)cc1` (stereo not given), the growth was 69%.

As to `CCOc1c(Cl)cc(CNC(C)C(O)c2ccccc2)cc1OC` (stereo not given), the growth was 69.1%.

As to `C/C1=C/C(=O)O[C@@H]2C[C@@H](CC[C@H](C)/C=C\C=C\CC1)O[C@@](OCCc1ccccc1)([C@@H]1CSC(=O)N1)C2`, the growth is 7.26% (active).

As for `Cc1ccc(C(=O)C2CN(C)CCC2(O)c2ccc(C)cc2)cc1` (stereo not given), the growth is 111%.

`C[C@]12CC[C@@H]3C4=C(CC[C@H]3[C@@H]1CC[C@@H]2O)CC(=O)CC4`: the growth was 90.8%.

Turning to `CO[C@@H](c1ccccc1Cl)[C@H](C)OC(N)=O`, the growth is 94.2%.

`Cc1ccc(C[As+](c2ccccc2)(c2ccccc2)c2ccccc2)cc1`: the growth is -22% (active).

As for `COc1ccc(C(=O)c2ccc([As]=O)cc2)cc1` (stereo not given), the growth is -84.1% (active).

On to `COc1cc(CNCCc2ccc(Cl)cc2)cc(OC)c1O`, for which the growth is 16.1%.

Take `C/C(=C\C(=O)O[C@H]1[C@@H]2[C@H](C)CC[C@H]2[C@]2(C)O[C@@]1(C1CCCCC1)C[C@H]2OC(=O)CO)c1ccccc1`: the growth is 20.3%.

On to `C[C@]12CCC(=O)CC1CC[C@@H]1C2CC[C@@]2(C)C1CC[C@@H]2OC(=O)CC[Se][Se]CCC(=O)O[C@H]1CCC2[C@@H]3CCC4CC(=O)CC[C@]4(C)C3CC[C@@]21C` (stereo not given in full), for which the growth was 88.3%.

With `CC(=O)N1N=C(c2ccccc2)CC1c1sc(N(CCCl)CCCl)nc1Cl` (stereo not given), the growth was 72.2%.

`CCOP(=O)(OCC)Oc1ccc(Sc2ccc(OP(=O)(OCC)OCC)cc2)cc1`: the growth is 91.2%.

Consider `C[C@]12CC[C@H]3[C@@H](C[C@@H]4N=C(c5ccc(O)cc5)S[C@@]45C[C@H](O)CC[C@]35C)[C@@H]1CC[C@@H]2O`, for which the growth was 41.2%.

In the case of `O=[N+]([O-])c1ccccc1N1CCNCC1`, the growth was 88.6%.

With `N#[N+]c1cnc([O-])[nH]c1=O`, the growth was 14.4%.

As to `CN1C(=O)NC(=O)C(N=Nc2ccc(Cl)cc2)C1=O` (stereo not given), the growth is 81.3%.

Turning to `c1ccc(-c2ccc3ccccc3[o+]2)cc1`, the growth is 81.2%.

As for `O=c1[nH]c2cc(Cl)ccc2n1C1CCN(CCCC(c2ccc(F)cc2)c2ccc(F)cc2)CC1`, the growth is -56.4% (active).

`C[C@]12CC[C@@H]3c4ccc(OC(=O)Cc5ccc(N(CCCl)CCCl)cc5)cc4CC[C@H]3[C@@H]1CC[C@@H]2OC(=O)Cc1ccc(N(CCCl)CCCl)cc1`: the growth is 134%.

As to `CC1(C)N=C(N)N=C(N)N1c1ccc(CCC(=O)Nc2cccc(S(=O)(=O)F)c2)cc1`, the growth was 91.1%.

`O=C1c2ccccc2C(=O)N1[N+](=O)[O-]`: the growth was 88.7%.

As for `CCOC(=O)c1cnc(SCc2ccc(Cl)c(Cl)c2)nc1N1CC1`, the growth is 36.7%.

For `CO[C@@H]([CH2][Hg][S]C#N)[C@@H]([CH2][Hg][S]C#N)OC`, the growth was 48.1%.

Regarding `O=S(=O)(O)c1ccc(-c2ccc([As](=O)(O)O)cc2)cc1`, the growth is 88.8%.

In the case of `COC(C)(C)CCC[C@H](C)C/C=C/C(C)=C/C(=O)OC(C)C`, the growth was 69.1%.

Consider `O=C(O)c1nn(Cc2ccc(Cl)cc2)c2ccccc12`, for which the growth is 96.8%.

In the case of `CCC(CC)(c1ccccc1)C(OC(N)=O)c1ccccc1` (stereo not given), the growth is 78.6%.

For the compound `COc1ccc(/C=C(/C(=O)N2CCCC2)c2cc(OC)c(OC)c(OC)c2)cc1N`, the growth was 3.14% (active).

Regarding `Cc1cc(C)nc(C)c1.[Cl][Hg][Cl]`, the growth was 3.42% (active).

For `CC1COC(=O)C1` (stereo not given), the growth was 99.4%.

As for `O=C(N/N=C/c1ccc(N(CCCl)CCCl)cc1)c1cc(=O)[nH]c(=O)[nH]1`, the growth was 96.7%.

On to `CN1CC2CCC(C1)C2=O`, for which the growth is 92.1%.

As to `CC1([N+](=O)[O-])COP(=O)(Nc2ccc(F)cc2)OC1` (stereo not given), the growth was 89.4%.

Turning to `COc1ccc(CN2CCN(Cc3ccccc3)CC2)c(O)c1`, the growth is 71.9%.

For the origin of these results see PubChem BioAssay (NCI).
